Laboratory results from PubChem BioAssay (NCI).
This is part of a sample that, as a whole, favours compounds with a hit. Of some 83,000 tested, about 20% had one in any assay.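 Results are percent growth after 48 hours of single-concentration exposure. 100 means growth as in untreated cells, lower positive values show inhibition; negative values down to -100 show cell death.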 Values without a mark were called inactive. Active and inactive are the calls of the source. How the source made its calls: active means growth percent below 10; inactive means the rest.

Each molecule was assayed on HCC-2998 colon (assay: NCI-60 one-dose screen, 48 h (100 = growth as untreated, 0 = no growth, -100 = all killed)). Settings: 10 µM unless noted.

Which growth does the source give for CCN(CC)C(=O)O/N=C(/C)c1ccccc1 here?
The growth was 104%.

For C=C1C(=O)O[C@H]2[C@H]1CC/C(COC(=O)NCc1ccc(Cn3c(=O)sn(CCCl)c3=O)cc1)=C\CC[C@@]1(C)O[C@@H]21, which growth is on record?
Its growth is 120%.

COc1ccc2c(c1)sc1nc(-c3ccccc3)c(-c3cccc4ccccc34)n12 was tested. Which growth did it give?
The growth was -26.8% (active).

How did the growth turn out when c1ccc(-c2nnn(-c3ccccc3)n2)cc1 was run?
Its growth is 107%.

For Cc1ccc2c(C)c3c(ccc4ccccc43)c[n+]2c1, which growth is on record?
The growth was 72.6%.

With O=C1/C(=C/N2N=C(c3ccc(Cl)cc3)CC2c2ccccc2O)SC(=S)N1c1cccc(C(F)(F)F)c1 (stereo not drawn) as the molecule, how does the growth read?
The growth was 62.3%.

CCN(C(=O)CCl)C(C)(C)C(SSSC(c1ccc(Cl)cc1)C(C)(C)N(CC)C(=O)CCl)c1ccc(Cl)cc1 (stereo not drawn) was tested. Which growth did it give?
Its growth is 85.6%.

With COc1cccc(/C=N\Nc2ccc([N+](=O)[O-])cn2)c1O as the molecule, how does the growth read?
Its growth is 82.2%.

How did the growth turn out when CCN(CC)CC(=O)Nc1c(C)cc(C(=O)NN)cc1C was run?
The growth was 107%.

How did the growth turn out when CCCC(CCC)(C(N)=O)C(=O)O was run?
Its growth is 100%.

For COc1cnc2c(c1)C(=O)c1c-2n(CCCNC(C)C)c(=O)c2cc(Cl)ccc12, which growth is on record?
The growth was -52.1% (active).

With Cc1nn(-c2cccc(Cl)c2)c(C)c1N=Nc1ccc(Br)cc1 as the molecule, how does the growth read?
Its growth is 100%.

With CCCCCCCCCCCCNC(=O)N[C@H](C(=O)N[C@H]1/C=C/OCCNC(=O)/C=C/[C@H](C(C)C)NC1=O)C(C)C as the molecule, how does the growth read?
Its growth is 90.4%.

How did the growth turn out when Cc1ccc(C(CN(C)C)C(=O)c2ccccc2)cc1 (stereo not drawn) was run?
The growth was 101%.

How did the growth turn out when Cc1c2c(cc3c1[nH]c1ccccc13)C=NCC2 was run?
Its growth is 96.8%.

For COc1ccc(C(=O)C(CN(C)C)c2ccc(OC)cc2)cc1 (stereo not drawn), which growth is on record?
The growth was 117%.

For CC(=O)O[C@H]1CC[C@]2(C)[C@H]3CC=C4[C@@H]5CC(C)(C)CC[C@]5(C(=O)OCC(COC(=O)C(Cl)Cl)(COC(=O)C(Cl)Cl)NC(=O)C(Cl)Cl)CC[C@@]4(C)[C@]3(C)CC[C@H]2C1(C)C, which growth is on record?
Its growth is 86.9%.

For COc1ccc2c(c1)C1=NN(C(=O)CO)[C@H](c3ccc(OC(F)(F)F)cc3)[C@@H]1CC2, which growth is on record?
Its growth is 91.9%.

CCOC(=O)c1cc(N)nc2ccccc12 was tested. Which growth did it give?
The growth was 111%.

With CCSCC1CC(O)(c2ccccc2)C(c2ccccc2)C(c2ccc(F)cc2)O1 (stereo not drawn) as the molecule, how does the growth read?
Its growth is 2.23% (active).

With Cc1nc(N)nc2c1CCC(Nc1ccccc1)S2 (stereo not drawn) as the molecule, how does the growth read?
Its growth is 104%.

How did the growth turn out when COc1cc(OC)c2sc(-c3ccc(-n4cncc4-c4ccc(OC)c(N)c4)cc3)nc2c1 was run?
Its growth is 91.8%.

COc1cc(OC)cc(-c2ccc(-c3ccc(C(=N)N)s3)s2)c1 was tested. Which growth did it give?
The growth was -71.7% (active).
